Source: PubChem
Compounds with a hit are over-represented: about 19% of the library has one in this group of screens.
TDP1 cell noCPT – qHTS for Inhibitors of human tyrosyl-DNA phosphodiesterase 1 (TDP1): qHTS in cells in absence of CPT; Potency, µM (top dose mostly 46.2 µM), for inactives: at the highest dose activity change, negative = growth inhibition, actives largely listed as inhibitors; actives 15% (n = 420,000); AID 686978, 2013; DT40 Tdp1-/- hTDP1 cells, no CPT, ATP luminescence, 48 h; note: potency is the fitted concentration of half-maximal effect; nearly all actives have a fitted effect of over 55% in size
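Readout: luminescence from CellTiter-Glo after 30 min in the dark at RT. Cells: DT40 Tdp1-/- with stable hTDP1, 400/well. Exposure: compounds alone, ≥48 hr, 37 °C.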
IL1B secr inh – blocks inflammasome-driven IL-1 beta release. THP-1 LPS/ATP IL-1B secretion, AlphaLISA, 16 h; hits give low values. activity change, % at 57.5 µM. actives 4.7% (n = 360,000). AID 743279; in the data active = activity change below about -50%; inconclusive = mostly about -30% to -49%
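THP-1 cells pretreated 1 hr with compounds (up to 57.5 uM final), then stimulated with LPS (250 ng/mL final) plus ATP (1.25 mM final); secreted IL-1B measured by AlphaLISA after 16 hr, decreased signal indicating inhibition.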
ELG1 repair inh – blocks ELG1-dependent DNA repair in HEK293T cells; HEK293T ELG1-luciferase reporter, luminescence, 16 h; DNA damage induced by 5-fluorouridine; Potency, µM (titrated, usually from 46.1 µM), inactives show at the top dose activity change, negative = inhibition, hits mostly inhibitors; actives 2.3% (n = 330,000); note: potency is the fitted concentration of half-maximal effect; nearly all actives have a fitted effect of over 55% in size
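Overnight (16 hr) co-exposure of 2,000 cells/well to 5-fluorouridine and compound at 37 °C preceded detection. Luciferase was quantified via ONE-Glo luminescence; loss of signal denotes inhibition.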
DT40 TDP1 CPT – DT40-hTDP1 cell growth loss with CPT. Potency, µM (titrated, usually from 46.2 µM), inactives show at the highest dose activity change, negative = growth inhibition, most hits filed as inhibitors. actives 12% (n = 420,000). chicken DT40 Tdp1-/-;hTDP1 cells + 20 nM CPT, ATP luminescence, 48 h; note: potency is the fitted concentration of half-maximal effect; nearly all actives have a fitted effect of over 55% in size
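Cell growth measured by CellTiter-Glo luminescence after a minimum 48 h, 37 C compound exposure with 20 nM CPT in Tdp1-knockout DT40 cells stably expressing hTDP1, seeded 400/well; qHTS titration format.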
HT1080-NT tox – kills 2HG-producing HT-1080-NT fibrosarcoma cells; HT-1080-NT fibrosarcoma viability, CellTiter-Glo ATP luminescence, 48 h; AID 686970; actives 1.6% (n = 360,000); Potency, µM (doses to about 46.1 µM), for the others: top-dose activity, negative = less viability, actives largely listed as cytotoxic;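 note: NT is the 2HG producing partner of a matched IDH1 knockdown line; potency is the fitted concentration of half-maximal effect; 0% = DMSO-treated cells and -100% = media-only wells without cells; nearly all actives have a fitted effect of over 55% in size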
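Viability of the 2HG-overproducing fibrosarcoma line after 48 hours of compound exposure at 37 degrees C was determined by luminescence with CellTiter-Glo, and concentration-effect curves were then fitted and categorized.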
HT1080 IDH1KD tx – HT-1080 IDH1 knockdown cell toxicity (counter line); HT-1080 IDH1 knockdown viability, ATP luminescence, 48 h; actives 2% (n = 360,000); Potency, µM (doses to about 46.1 µM), for inactives: at the top dose activity, negative = toxicity, hits mostly cytotoxic; AID 686971;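 note: potency is the fitted concentration of half-maximal effect; 0% = DMSO wells and -100% = cell-free medium wells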
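Luminescent ATP read-out (CellTiter-Glo, 10 min at room temperature) after 48 h compound exposure at 37 °C gave viability of IDH1-knockdown HT-1080 cells. Activity was normalised to DMSO and cell-free wells, then fitted as concentration-response curves.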
* = called active by the depositor; ? = inconclusive; nt = no result given; [ ] = another dose, or the depositor's remark. Unless noted, calls come from the whole dose curve; as a rule, active = well fitted curve in the direction sought with a large enough effect; inconclusive = small, poorly fitted or top-dose-only effect, or another doubt; inactive = no such curve, though single readings can be large; an effect the other way counts as inactive or inconclusive. Unless noted, % is set by controls: 0 for no effect and ±100 for the full control effect.

SMILES	TDP1 cell noCPT	IL1B secr inh	ELG1 repair inh	DT40 TDP1 CPT	HT1080-NT tox	HT1080 IDH1KD tx
COc1ccc(-c2nc3ccc(NC(C)=O)cc3c(=O)n2Cc2cccc(Cl)c2)cc1COc1ccc(NC(C)=O)cc1	12.6µM*	nt	nt	11.2µM*	-21.4%	-14.2%
CCOC(=O)C1(CCCc2ccccc2)CCN(C(=O)CCCn2cncn2)CC1	25.9µM*	-7.9	-12.8%	?	-15.9%	-17.3%
Cc1ccc(NCc2ccccc2O)cc1	-27.2%	-17.0	?	?	-3.7%	?
O=C(O)c1ccc(-c2nnc(-c3ccccc3)o2)cc1	-18.9%	-3.8	?	?	-12.7%	-5.2%
COc1ccc(C(=O)N2CC3(C)CC2CC(C)(C)C3)cc1 (stereo not drawn)	?	-28.4	nt	?	-7.3%	-1.9%
CCN(CC(=O)Nc1cc(C)nn1-c1nc(C)cc(C)n1)Cc1ccccc1	?	-14.3	18.4µM*	?	-24.1%	-14.2%
Cc1cc(Cl)ccc1OCCCC(=O)NC1CCN(C)CC1	?	-19.6	17.1%	-28.0%	?	?
O=C(CNC(=O)c1ccccc1)OCc1cc(=O)n2nc(C3CC3)sc2n1	-2.1%	nt	nt	6.7%	nt	nt
CCCCCCCCNS(=O)(=O)CCNCc1ccccc1OC	20.6µM*	-61.6*	nt	?	-2.2%	-2.1%
CSc1ccc(NC(=O)C2(C)CCN2C(=O)c2cc(C)n(C)n2)cc1 (stereo not drawn)	20.6µM*	-3.5	nt	?	1.9%	7.7%
Cc1[nH]c2ccccc2c1C(=O)C(=O)NCc1ccco1	-12.8%	0.0	?	-21.3%	11.7%	4.0%
CCOC(=O)c1ccc(N2C(=O)c3[nH]nc(-c4ccc(OCC)cc4)c3C2c2cccs2)cc1 (stereo not drawn)	3.66µM*	nt	nt	7.31µM*	nt	nt
CCOC(=O)c1sc(NC(=O)CSc2n[nH]c(-c3ccncc3)n2)c(C#N)c1C	?	40.7	18.4µM*	?	?	?
Cc1ccc(CNC(=O)CN2CCCN(Cc3ccc(F)cc3)S2(=O)=O)cc1	-28.2%	nt	nt	-23.7%	nt	nt
O=c1c[n+]([O-])c2ccccc2n1OCc1c(F)cccc1F	20.6µM*	8.3	0.4%	13µM*	?	?
COc1cc(OC)cc(-c2c(C#Cc3ccsc3)c3cc(-c4ccc(OC)nc4)ccc3n2C)c1	?	16.7	-5.9%	-22.2%	-14.7%	-6.4%
OCCCNc1ncnc2sc3c(c12)CCN(Cc1ccccc1)C3	18.4µM*	2.7	?	?	-5.6%	0.9%
C/C(=N\NC(=S)NCCc1ccccc1)c1ccc(Cl)cc1Cl	16.4µM*	2.9	-0.1%	?	?	?
COc1ccc(-c2nc3ccccc3n(CC(C)C)c2=O)cc1	-1.7%	-6.7	nt	-14.1%	-1.0%	18.6%
CCOC(=O)/C(=N/O)C1=NC(C)(C)Cc2cc(C)c(C)cc21	0.0%	-71.7*	?	12.1%	-17.1%	-20.7%
NC1=NC[C@H](Cc2ccccc2)N1CCc1cc(C(F)(F)F)cc(C(F)(F)F)c1	14.6µM*	-27.4	-1.5%	23.1µM*	-4.0%	-3.7%
Cc1ccc(/C=C2/SC(=S)N(CCC(=O)N3CCOCC3)C2=O)cc1	16.4µM*	0.1	-2.8%	11.6µM*	0.0%	2.7%
COc1ccccc1-c1c(C)nn2c(N3CCN(c4ccccc4)CC3)cc(C)nc12	-9.2%	nt	nt	-22.9%	nt	nt
CC(NC(=O)Nc1ccccc1C(F)(F)F)c1c(-n2cccc2)sc2c1CCCC2 (stereo not drawn)	10.3µM*	nt	nt	?	nt	nt
CC(C)CC(=O)Nc1c2c(nn1-c1cccc(Cl)c1)CS(=O)C2 (stereo not drawn)	18.9%	6.7	0.0%	1.4%	13.5%	22.9%
SMILES	TDP1 cell noCPT	IL1B secr inh	ELG1 repair inh	DT40 TDP1 CPT	HT1080-NT tox	HT1080 IDH1KD tx
O=[N+]([O-])C(=C1Nc2ccccc2N1)/C(Cl)=C(/Cl)Br	?	-19.0	14.5%	?	-6.5%	-12.1%
CC(=O)Nc1ccc(-c2csc(Nc3ccccn3)n2)cc1	-24.9%	-0.6	?	?	0.7%	-1.6%
COc1ccc(NC(=O)c2c3c(nc4ccccc24)CCN(Cc2ccccc2)C3)c(OC)c1	?	-13.8	?	16.4µM*	-19.8%	2.4%
CCOc1cc(NC(=S)NCC2CCCO2)c(OCC)cc1NC(=O)c1ccccc1F (stereo not drawn)	23.1µM*	-22.2	23.1µM*	?	-5.3%	-2.0%
NC(=O)COc1ccccc1C(=O)Nc1ccccc1	1.7%	nt	nt	1.8%	nt	nt
COc1ccc2c(C)c(CCC(=O)NCc3ccc(Cl)cc3)c(=O)oc2c1C	?	nt	nt	-22.1%	nt	nt
C=CCNc1ncnc2c1ncn2[C@H]1CN(Cc2ccco2)C[C@@H](CO)O1	-2.6%	0.0	nt	-12.2%	?	9.0%
C/C(Cn1cnc([N+](=O)[O-])n1)=N\NC(=O)c1ccccc1O	2.2%	-13.5	-1.3%	4.6%	-11.4%	2.4%
COc1cccc2cc(C(=O)Nc3ccc(C)cc3)c(=O)oc12	-1.3%	nt	nt	-6.0%	nt	nt
Cc1onc(-c2ccccc2Cl)c1C(=O)N(C)Cc1ccccc1	?	0.0	8.0%	?	5.7%	-9.4%
CSc1nc(=S)c2[nH]c(=S)[nH]c2[nH]1	-1.1%	24.2	8.8%	2.5%	-1.0%	-0.5%
O=C(CSc1ccccc1)NCC1(N2CCOCC2)CCCCC1	-5.0%	-16.7	?	-11.9%	-2.4%	0.3%
